Most compounds without a hit are left out; they make up all but 1.7% or so of the library.
Peg3 imprint – induces erasure of genomic imprints in mouse ES cells; mouse ES Peg3-LacZ reporter, beta-gal luminescence, 40 h; Potency, µM (doses to about 60.7 µM), most hits filed as activators; 0.02% of 110,000 active; AID 1948
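Gelatin-coated wells received 300 freshly trypsinized female ES cells with a Peg3LacZ-Neo reporter on the maternal allele, then incubated 40 hours at 37C. BetaGlo was added for 5 minutes at room temperature before a single luminescence read.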
p53ts 39C tox – kills p53ts cells at the nonpermissive temperature | Potency, µM (titrated, usually from 46.1 µM), usual class: cytotoxic | 1.5% of 130,000 active | AID 902 | H1299-p53A138V viability at 39C, ATP luminescence, 24 h; note: nearly all actives have a fitted effect of over 55% in size
p53ts 32C tox – p53ts cell cytotoxicity, permissive temperature; AID 924; 0.93% of 130,000 active; H1299-p53A138V at 32C, ATP luminescence viability, 24 h; Potency, µM (series often up to 46.1 µM), actives largely listed as cytotoxic; note: nearly all actives have a fitted effect of over 55% in size
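H1299-p53 A138V cells (temperature-sensitive p53) exposed 24 h to up to 46 uM compound at 32C, where p53 is wild-type in conformation. Viability read as ATP luminescence and normalised to DMSO and 100 uM tamoxifen. AC50 fitted with the Hill equation.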
IkB signaling – suppresses IkB signaling in ABC-DLBCL reporter cells | ABC-DLBCL IkBa-CBG/CBR dual luciferase ratio, 4 h; response scale: scaled: untreated 0%, proteasome inhibitor 100% | 0.04% of 110,000 active | Potency, µM (highest dose often 57.1 µM); active = well fitted curve in the direction sought with a large enough effect in the signal ratio, not every such curve was filed as active; inconclusive = small, poorly fitted or top-dose-only effect, or a change in a side signal; the % refers to the signal ratio;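 note: the direction sought is a rising ratio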
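Curves were fitted separately to fusion (green), unfused (red) and ratio luminescence, then classed by r2, magnitude and activity. Cells: OCI-Ly3, 4 h compound plus doxycycline at 37C; 10 uM MG-132 defined full response.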
Hits are given with their value; – = inactive; ? = inconclusive; · = no result shown; [ ] = another dose, or the depositor's remark. Unless noted, calls come from the whole dose curve; as a rule, active = well fitted curve in the direction sought with a large enough effect; inconclusive = small, poorly fitted or top-dose-only effect, or another doubt; inactive = no such curve, though single readings can be large; an effect the other way counts as inactive or inconclusive.

SMILES | Peg3 imprint | p53ts 39C tox | p53ts 32C tox | IkB signaling
Cc1ccc(Nc2nc3nonc3[nH]c2=O)cc1C | – | 10µM | 13µM | ?
Cn1c(CN2CCCCC2)nc2cc(NC(=O)c3cccc(Br)c3)ccc21 | –[10.9 µM] | – | – | ?
Cc1ccc2scc(N3CCC(C)CC3)c(=O)c2c1 | –[10.9 µM] | ? | ? | –
O=C(O[C@@H]1Cc2c(O)cc(O)cc2OC1c1ccc(O)c(O)c1)c1cc(O)c(O)c(O)c1 (some centres not stated) | – | – | – | ·
OC[C@H]1O[C@@H](n2cnc3cncnc32)[C@H](O)[C@@H]1O | – | 10µM | ? | ·
COc1ccc(-c2cc(C(F)(F)F)nc(N3CCCCCC3)n2)cc1 | – | – | – | –
CCn1cnc2cc(NCc3nc4ccccc4n3C)ccc21 | – | ? | 15.8µM | –
CCN1CCN(CCCNC(=O)c2cnn(-c3ccc(C)cc3)c2C2CCN(C(=O)OC(C)(C)C)CC2)CC1 | –[10.9 µM] | – | – | ?
O=C(O)/C=C\C(=O)Nc1ccc2c(c1)-c1ccccc1C2 | –[10.9 µM] | –[9.22 µM] | –[9.22 µM] | –[11.4 µM]
N#Cc1cccc(NC(=O)c2cc3c(s2)-c2ccc(Cl)cc2SC3)c1 | –[10.9 µM] | 10µM | ? | –
COc1ccc(-c2cn3c(n2)sc2cc(C(=O)Nc4ccc(F)cc4Cl)ccc23)cc1 | –[10.9 µM] | 20µM | – | ?
N#Cc1c(-n2ncnc2-c2ccc(F)cc2)sc2c1CCCCC2 | –[10.9 µM] | 13µM | 13µM | ?
COc1ccc(CCC(=O)Nc2ccc(-c3noc(-c4ccc(OC)c(OC)c4)n3)cc2)cc1 | – | – | – | –
CC(=O)c1ccc(NC(=O)c2nc3ccccc3n(C)c2=O)cc1 | –[10.9 µM] | 2.5µM | 2.5µM | –
CN1C[C@@H](C(=O)N[C@]2(C)O[C@]3(O)[C@H]4CCCN4C(=O)[C@H](Cc4ccccc4)N3C2=O)C[C@H]2c3cccc4[nH]cc(c34)C[C@@H]21 | · | – | – | –
CN1[C@@H]2CC(OC(=O)[C@@H](CO)c3ccccc3)C[C@@H]1[C@H]1O[C@H]12 (some centres not stated) | –[10.9 µM] | · | · | –[11.4 µM]
COc1ccc2c(c1)[N+](=O)C(/C(C)=N/NC(N)=S)=C(C)[N+]2=O | –[10.9 µM] | · | · | ·
Cc1ccc(C(=O)Nc2ccc(F)cc2)cc1S(=O)(=O)N1CCOCC1 | –[10.9 µM] | – | – | ?
CCOc1ccccc1NC(=O)c1ccc2c(Cl)c3c(nc2c1)CCCC3 | ? | – | – | ?
Cc1ccn2c(Nc3ccccc3)c(-c3c[nH]c4ccccc34)nc2c1 | –[10.9 µM] | 16µM | – | ?
CCOc1ccc(Nc2nc(-c3cccc(Cl)c3)c3c(n2)-c2ccccc2OC3)cc1 | –[10.9 µM] | 10µM | ? | –
CCCCCCCCCCCC1=C(O)C(=O)C=C(O)C1=O | – | 13µM | 13µM | –
Nc1ncnc2c1ncn2C1OC(CO)C(O)C1O (configuration not stated) | – | – | – | ·
CCN1C(=O)[C@@H]2[C@H]3C(=CC[C@@H]2C1=O)C1(OCCCO1)[C@H]1O[C@@H]1[C@H]3O | · | –[9.22 µM] | –[9.22 µM] | ·
CC1CCN(c2nc(-c3ccncc3)nc3ccccc23)CC1 | – | – | – | ?
SMILES | Peg3 imprint | p53ts 39C tox | p53ts 32C tox | IkB signaling
Cc1ccc(C2=CC(c3ccccc3C)n3c(nc4ccccc43)N2)cc1 (configuration not stated) | –[10.9 µM] | 5µM | ? | ?
COc1cc(/C=C/C(=O)N2CCCCC2=O)cc(OC)c1OC | – | 13µM | 13µM | ·
COc1cccc(NC2CC(=O)N(CCc3ccccc3)C2=O)c1 (configuration not stated) | – | – | – | –
O=C(Nc1ccc2nc(-c3cccs3)[nH]c2c1)c1ccco1 | – | 13µM | ? | –
NC(CSS(=O)(=O)O)=N[C@@H]1C[C@H]2CC[C@@H]1C2 | –[10.9 µM] | –[9.22 µM] | –[9.22 µM] | –[11.4 µM]
Cc1ccc(OCCSc2nc3ccc(NC(=O)COc4ccc(F)cc4)cc3s2)cc1 | –[10.9 µM] | 10µM | – | –
COc1ccc(C(=O)NC(=O)Nc2cc(C)ccn2)cc1 | – | 1.26µM | 1.26µM | –
O=c1c(CCc2ccccc2)nc2cnc(N3CCNCC3)nc2n1Cc1ccc(F)cc1 | · | 12.6µM | – | –[11.4 µM]
CC(=O)c1c(O)c(C)c(O)c2c1OC1=CC(=O)[C@H](C(C)=O)C(=O)[C@]12C | · | · | · | –[11.4 µM]
Cc1ccc(C2CC(=O)Oc3cc(C)c(Cl)cc32)cc1 (configuration not stated) | – | · | · | ·
OC(COc1ccc(Cl)c2ccccc12)CN1CCN(c2ccccn2)CC1 (configuration not stated) | – | 16µM | ? | ?
CCN(CC)c1ccc2c(Cl)c(Br)c(=O)oc2c1 | · | ? | 12.6µM | ?
CCc1ccc2c(c1)c(=O)c(C(=O)c1ccccc1)cn2CC(=O)Nc1ccc(C)c(Cl)c1 | –[10.9 µM] | 15.8µM | – | ?
C[C@H](c1ccccc1)N1C(=O)[C@H]2[C@@H]3[C@H](O)[C@H](O)CC(=O)[C@H]3CC[C@H]2C1=O | · | –[9.22 µM] | –[9.22 µM] | ·
Nc1nnc(C(=O)c2ccccc2N)s1 | – | ? | 16µM | –
CC(=O)C(C(C)=O)c1c(Cl)c(O)c(O)c2c(C(=O)c3ccccc3)coc12 | – | ? | 13µM | ?
CCOc1ccccc1NC(=O)c1sc2nc(-c3ccc(OC)cc3)ccc2c1N | –[10.9 µM] | 4µM | 6.3µM | –
COCCn1c(=O)c(-c2ccc(Cl)cc2)nc2cnc(N3CCOCC3)nc21 | – | – | – | –[11.4 µM]
CC1=C(\C=C/C(C)=C/C=C\C(C)=C\C(=O)Nc2ccc(O)cc2)C(C)(C)CCC1 | · | · | · | –
CN(C)c1ncnc2ccc(-c3ccc4c(c3)OCO4)cc12 | – | – | – | –[11.4 µM]
Oc1cccc(C(Nc2ccccn2)c2ccc3cccnc3c2O)c1Cl (configuration not stated) | –[10.9 µM] | 7.94µM | – | ?
Cc1nnc(SCCn2c(N3CCCC(C)C3)nc3c2c(=O)n(C)c(=O)n3C)s1 (configuration not stated) | – | 6.3µM | 5µM | –
CCc1ccc(NC(=O)c2cc3ccccn3n2)cc1 | –[10.9 µM] | 3.2µM | 6.3µM | –
CN1CCN(Cc2c(O)ccc3occ(C(=O)c4ccccc4)c23)CC1 | – | – | – | –
O=C(Nc1nc2ccccc2[nH]1)c1ccccc1F | – | 1.6µM | 1.3µM | ?
SMILES | Peg3 imprint | p53ts 39C tox | p53ts 32C tox | IkB signaling
Nc1nc(Nc2ccccc2)nc2ccccc12 | – | 2.5µM | 4µM | ?
CN1[C@@H]2CC(OC(=O)[C@@H](CO)c3ccccc3)C[C@H]1[C@H]1O[C@H]12 (some centres not stated) | · | · | · | –
O=C1[C@@H]2[C@@H](C(=O)N1c1ccc(OCc3ccccc3)cc1)[C@@H]1c3ccccc3[C@@H]2[n+]2ccccc21 | –[10.9 µM] | –[9.22 µM] | –[9.22 µM] | –[11.4 µM]
COc1cccc(NC(=O)c2cnc(SCC(=O)N3CCOCC3)n(C)c2=O)c1 | –[10.9 µM] | 13µM | – | ?
O=c1[nH]c2[nH]c(=S)[nH]c(=S)c2[nH]1 | –[10.9 µM] | –[9.22 µM] | –[9.22 µM] | –[11.4 µM]
CCN1CCN(Cc2ccc(NC(=O)Nc3ccccc3OC)cc2)CC1 | – | 10µM | 7.9µM | –
CC1(C)COCN1S(=O)(=O)c1ccc(C(=O)Nc2nnc(-c3ccc(Cl)s3)o2)cc1 | – | 7.94µM | ? | –
C[C@@H](Cc1ccccc1)Nc1ncnc2c1ncn2[C@@H]1O[C@@H](CO)[C@H](O)[C@@H]1O | · | – | – | ?
COC(=O)C1=C(C)NC(C)=C(C(=O)OCCNCc2ccccc2)C1c1cccc([N+](=O)[O-])c1 (configuration not stated) | – | · | · | ·

Assay outcomes (PubChem BioAssay)
